Anthrax LF inh2 – inhibitors of Bacillus anthracis lethal factor protease. P15917. multiplex microsphere protease cleavage assay, LF. inhibition, % at 10 µM. 360,000 tested, 0.12% active; also: plate controls were buffer without enzyme for full effect and enzyme alone for no effect
Target sequence (P15917 whole entry, looked up): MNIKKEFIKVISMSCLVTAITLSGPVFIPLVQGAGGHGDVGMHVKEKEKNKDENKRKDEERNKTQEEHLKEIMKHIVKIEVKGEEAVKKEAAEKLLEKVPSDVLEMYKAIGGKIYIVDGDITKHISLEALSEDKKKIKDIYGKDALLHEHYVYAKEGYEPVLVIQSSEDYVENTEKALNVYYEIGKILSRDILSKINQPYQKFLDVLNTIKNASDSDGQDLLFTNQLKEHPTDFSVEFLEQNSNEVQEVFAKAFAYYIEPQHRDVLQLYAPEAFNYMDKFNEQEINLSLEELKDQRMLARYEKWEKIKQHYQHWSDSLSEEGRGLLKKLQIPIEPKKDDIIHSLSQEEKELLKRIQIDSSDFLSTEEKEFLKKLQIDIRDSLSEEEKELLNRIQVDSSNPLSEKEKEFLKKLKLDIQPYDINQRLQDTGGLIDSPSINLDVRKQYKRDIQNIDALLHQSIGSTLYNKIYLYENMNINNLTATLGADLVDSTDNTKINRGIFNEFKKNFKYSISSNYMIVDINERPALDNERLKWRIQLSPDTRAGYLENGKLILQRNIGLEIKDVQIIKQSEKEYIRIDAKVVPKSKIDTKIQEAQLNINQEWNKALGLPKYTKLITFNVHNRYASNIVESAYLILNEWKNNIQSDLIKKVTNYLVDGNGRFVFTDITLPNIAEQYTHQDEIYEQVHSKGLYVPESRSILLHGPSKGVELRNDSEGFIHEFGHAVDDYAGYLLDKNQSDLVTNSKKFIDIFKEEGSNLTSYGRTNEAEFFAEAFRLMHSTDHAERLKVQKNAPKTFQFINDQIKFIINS
Autofluor counter – flagged as autofluorescent in microsphere protease counterscreen. 360,000 tested, 3.1% active. fluorescence intensity (concentration not given with the values). compound autofluorescence counterscreen, microsphere flow cytometry; stronger effect = higher value; in the data active = fluorescence intensity above about 16000; inconclusive = no clear call, values can overlap the other calls
Vc quorum ag-1 – induces V. cholerae light production without autoinducers | activation, % at 18.7 µM | V. cholerae BH1578 lux reporter, luminescence, 6 h | 350,000 tested, 0.16% active; in the data active = activation mostly above about 9.7%, no sharp cut-off; inconclusive = no clear call, values can overlap the other calls; inactive = mostly below about 3.7%
BoNT F protease – blocks Botulinum neurotoxin F light chain protease. 360,000 tested, 0.22% active. Multiplex microsphere protease cleavage assay, flow cytometry. inhibition, % at 10 µM. AID 588497; in the data active = inhibition above about 35%, passing the limit was not always enough; inconclusive = no clear call, values can overlap the other calls; also: plate controls were buffer without enzyme for full effect and enzyme alone for no effect
BoNT-A LC inh2 – BoNT A light chain protease inhibition; multiplex microsphere protease substrate cleavage, flow cytometry; inhibition, % at 10 µM; 360,000 tested, 0.17% active; also: plate controls were buffer without enzyme for full effect and enzyme alone for no effect
Vc quorum ag-2 – quorum light induction in BH1578 reporter strain; 620 tested, under 10 active; shares compounds with Vc quorum ag-1; activation, % at 50 µM; V. cholerae BH1578 lux reporter, luminescence, 6 h; call rule not given here
HeLa 24h tox – cytotoxicity in HeLa cells at 24 hours; shares compounds with Vc quorum ag-1; HeLa viability, CellTiter-Glo ATP luminescence; activity change, negative = cytotoxicity, % at 35 µM; 25 tested, under 10 active; AID 624140;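 active = signal drop with fitted half-maximal concentration at or below twice the highest valid dose; inconclusive = flat curve with 30 to 70% loss, or poor fit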
The depositor's hits bear a star; i = inactive; u = inconclusive; x = no result shown; + = active, no number. Only some compounds are listed: those with a hit (about 3.5% of all), similar ones and a draw of the others. Rule as the data show it, unless noted: active = inhibition above about 30%; inconclusive = no clear call, values can overlap the other calls; inactive = below that.

SMILES	Anthrax LF inh2	Autofluor counter	Vc quorum ag-1	BoNT F protease	BoNT-A LC inh2	Vc quorum ag-2	others
CC(C)(C)OC(=O)N1CCN(C(=O)c2cccnc2Cl)CC1	-8	4484	-1	-5	-1	x
Oc1ccc(-c2cn3c(n2)SCC3)cc1	3	3248	17*	-7	0	0
CC(CCN1CCC(CN2C(=O)C(=O)NC[C@@H]2Cc2ccccc2)CC1)c1ccccc1 (stereo partly drawn)	-3	3709	-1	-5	0	x
Cn1c(CSc2nc3ccccc3s2)n[nH]c1=S	0	3682	0	-14	0	x
COc1ccc(C)c2sc(N3CCCC3)nc12	-6	9531	28*	6	0	1
Cc1oc(C)c(C(=O)O)c1COc1ccc(C(=O)O)cc1	4	4816	2	11	0	x
CC(=O)c1cc2c(cc1NS(=O)(=O)c1ccccc1)OCO2	-7	20902*	14	-8	-5	0
O=C(CN1C(=O)c2ccccc2C1=O)OCC(=O)c1ccccc1	-6	5993	i	-10	0	x
Cc1ccc(NC(=O)C2CCN(c3cnccn3)CC2)cc1	-5	4756	-2	-2	0	x
Cc1ccc(C)n1-c1sc2c(c1C#N)CCC(C)C2 (stereo not drawn)	-5	2680	14	2	-1	2
CCn1nnnc1NCc1ccc(N2CCCC2)cc1	-14	2096	x	-79	3	i	HeLa 24h tox=13
Cc1ccc(S(=O)(=O)NCc2cccnc2)cc1C(=O)NC1CCCCC1	-1	5589	14	10	1	0
CCOC1=C2[C@H](c3ccccc3F)N(S(=O)(=O)c3ccc(C)cc3)C[C@H]2n2c(=O)n(-c3ccccc3)c(=O)n2C1	10	6126	x	4	0	x
Cc1noc(C)c1COC(=O)c1ccccc1NC(=O)c1ccco1	-5	4373	i	-2	0	x
O=C1OCCC1(c1ccccc1)c1ccccc1	2	5688	1	-6	-3	x
CC(C)NC(=O)c1ccc2c(c1)N(CC(=O)N1CCCC1)C(=O)C(C)(C)O2	-1	3702	0	u	-4	x
Cc1cc(C)nc(N2CCC(C(=O)Nc3ccc4c(c3)OCO4)CC2)n1	0	8733	0	6	1	x
Cc1cccc(NS(=O)(=O)c2ccc(C(=O)NCCCN3CCCC3=O)cc2)c1C	-4	4592	i	5	1	x
O=C(COC(=O)C1CCN(c2ccc(C(F)(F)F)cn2)CC1)NC1CCCCC1	-2	5293	14	-4	1	0
O=C(NNc1ncc(C(F)(F)F)cc1Cl)c1ccc(Cl)c(Cl)c1	x	x	i	x	x	x
Cc1ccc(C(=O)N(C)CC(=O)Nc2ccc(N3CCOCC3)cc2)s1	2	5066	14	4	5	100
Cc1cccc(NC(=O)CS(=O)(=O)c2cn(C)c3ccccc23)c1C	-2	9829	17*	-7	-1	0
CC(=O)N1CCN(c2ccc(NC(=O)c3ccc4c(c3)OCCO4)cc2)CC1	-5	8819	i	-8	2	x
C[C@H](NC(=O)c1ccco1)C(=O)Nc1ccc(S(=O)(=O)N2CCCC2)cc1	-1	2306	14	9	0	18
COc1ccc(-c2ccc3c(c2)c(Sc2ccccc2)c(-c2ccccc2)n3C)cc1	-4	4215	x	-5	0	x
SMILES	Anthrax LF inh2	Autofluor counter	Vc quorum ag-1	BoNT F protease	BoNT-A LC inh2	Vc quorum ag-2	others
CCC(C)NS(=O)(=O)c1ccc(S(=O)(=O)Nc2cc3c(cc2C(C)=O)OCO3)cc1 (stereo not drawn)	-2	12543	22*	6	0	0
O=C(COc1ccc(Cl)cc1)N(Cc1ccccc1)c1nc(-c2ccccc2)cs1	-2	5339	-1	-19	-1	x
CCN1CCN(C(=O)c2ccc(COc3ccc(Cl)cc3)o2)CC1	3	3183	12	2	-1	1
Cn1c(C(=O)NC2CCCCC2)cc2c(=O)n(C)c3ccccc3c21	4	5614	245*	-5	-1	i
CCOC(=O)Cn1ncn(-c2ccc(OC(F)(F)F)cc2)c1=O	5	4093	i	-4	0	x
N#Cc1c(N)nc(Sc2ccc(Cl)cc2)c(C#N)c1-c1ccccc1Cl	1	4358	0	2	0	x
COc1ccccc1NC(=O)c1nn(-c2ccccc2)ccc1=O	4	2541	-7	-6	1	x
Clc1ccc(-c2cc(COc3ccc4ccccc4c3)no2)cc1	-5	u	12	-3	0	0
Cc1ccccc1NC(=O)c1cccc(C(=O)Nc2ccccc2C)c1	-7	4155	-1	u	4	x
CC1CCc2nn(CC(=O)NC3CCCC3)cc2C1 (stereo not drawn)	-4	6232	+	-12	-2	i
CC(=O)c1cc2c(cc1NC(=O)Cc1c(C)noc1C)OCO2	-5	3688	22*	-4	0	1
O=C(CSc1nncn1-c1ccccc1)N1CCCC1	-12	2763	i	7	-2	x
CCOc1ccc(S(=O)(=O)Nc2ccc(C(=O)NCC(c3ccco3)N3CCCCC3)cc2)cc1 (stereo not drawn)	1	7133	14	2	-5	0
CCN(C[C@H]1N[C@@](CC)(C(=O)OC)[C@H]2C(=O)N(Cc3ccccc3)C(=O)[C@@H]12)C(=O)c1ccccc1	-1	3686	-1	-3	0	x
Cc1ccc(C)c(N2CC(C(=O)Nc3cc(C)on3)CC2=O)c1 (stereo not drawn)	1	4153	0	-2	2	x
CC1=CC2=NC(=O)C(c3ccccc3)C(=O)N2C=C1 (stereo not drawn)	1	3856	-1	4	0	x
CCC1C(=O)NCCN1C(=O)CCc1nnc(CCc2ccc(OC)cc2)o1 (stereo not drawn)	1	4917	11	3	2	0
Cc1cccc(C(=O)OCC(=O)NC2CC2)c1O	-7	3619	-3	-8	0	x
COc1ccc(C(=O)OC2CCN(c3ncc(C(F)(F)F)cc3Cl)CC2)cc1	2	5195	i	5	1	x
CN(C)c1nc2sc3c(c2c(=O)n1C)CC(C)(C)OC3	-4	2567	-1	2	-1	x
Cc1ccccc1-c1csc(N)n1	0	4025	-5	1	-1	x
c1ccc(-c2ccc(CN3Cc4ccccc4-n4nncc4C3)cc2)cc1	0	3461	249*	-3	0	397
O=C(Cc1cccc(NC(=O)C2CCCN(C(=O)C3CCCCC3)C2)c1)Nc1cccc(C(=O)N2CCCCC2)c1 (stereo not drawn)	2	3619	-1	-5	0	x
CC(=O)NC12CC3CC(C1)CC(C(=O)N1CCN(S(=O)(=O)c4ccccc4C#N)CC1)(C3)C2	4	6283	-1	-3	1	x
CCCS(=O)(=O)N1CCN(c2ccccn2)CC1	-11	5771	0	7	0	x
C=C(C)C1CC=C(C)/C(=N/NC(=O)CCC(=O)Nc2ccccc2Cl)C1 (stereo not drawn)	-5	5049	0	0	-5	x
